The record followed here is PubChem BioAssay (NCI).

Compounds without any hit were thinned out: in the full panel of roughly 79,000, 15% have a hit. A number with no mark means an inactive call. Activity calls are given as the source filed them. Rule as the data show it: active = growth inhibition above about 70%; inactive = the rest.

Experiment [1] can be described thus: NCI Yeast Anticancer Drug Screen. Data for the rad50 strain (AID 155).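 Also: 0% = growth of vehicle-only cultures of the same strain.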 Particulars: S. cerevisiae rad50 strain growth inhibition; at 50.0 µM; hits give high values. Summed up:
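Readout: growth inhibition relative to vehicle-treated cultures. Compound exposure was carried out in a genetically defined yeast strain deficient in DNA damage repair.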

Experiment [2] is described as follows: NCI Yeast Anticancer Drug Screen. Data for the mec2-1 strain (AID 157). The note with it: S. cerevisiae mec2-1 strain, at 50.0 µM, hits give high values. Summed up: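 Test agents were screened against the mec2-1 yeast strain, with defined DNA repair or cell cycle alteration. Growth was scored as inhibition against vehicle-only controls.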
The nature of experiment [3]: NCI Yeast Anticancer Drug Screen. Data for the sgs1 mgt1 strain (AID 161).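 Also: 0% = growth of cultures given vehicle only.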 Particulars: S. cerevisiae sgs1 mgt1 strain, at 50.0 µM, hits give high values. Summed up: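 Inhibition of yeast growth, normalised to vehicle-treated controls, is reported for a strain bearing genetic alterations in DNA damage repair.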
Experiment [4] is described as follows: NCI Yeast Anticancer Drug Screen. Data for the cln2 rad14 strain (AID 165).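 Also: 0% = growth equal to vehicle treated cultures.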 Particulars: S. cerevisiae cln2 rad14 strain, at 50.0 µM, hits give high values. The method in brief:
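Growth of compound-exposed yeast (cln2 rad14 genotype) measured and expressed as inhibition relative to vehicle.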

Experiment [5] in a line: NCI Yeast Anticancer Drug Screen. Data for the bub3 strain (AID 167). The note with it: S. cerevisiae bub3 mutant strain, at 50.0 µM, hits give high values. The method in brief: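 Readout: yeast growth inhibition, expressed relative to vehicle-only wells. The test organism is a mutant strain from a panel with lesions in DNA repair or checkpoint genes.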
A short description of experiment [6]: NCI Yeast Anticancer Drug Screen. Data for the mlh1 rad18 strain (AID 175). The note with it: S. cerevisiae mlh1 rad18 strain growth inhibition; at 50.0 µM; hits give high values. Summed up:
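In this whole-cell yeast screen, a strain with altered DNA damage repair is challenged with compound, and its growth is measured against matched vehicle-treated controls.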

As to `COc1ccc2ccc3c(CCN(C)C#N)cc4c(c3c2c1OC(C)=O)OCO4`, the growth inhibition was 11.7% in experiment [1]; -2.15% in experiment [2]; -8.9% in experiment [3]; 6.6% in experiment [4]; -0.95% in experiment [5]; 0.15% in experiment [6].

Regarding `CCOc1ncc(C[n+]2csc(CCO)c2C)c(N)n1`, the growth inhibition in experiment [1] is -4.95%; in experiment [2] it was -8.7%; in experiment [3], 8.25%; in experiment [4], 0.8%; in experiment [5] it was -19.9%; in experiment [6], -5.35%.

`C/C(=N/NC(=O)CC#N)c1ccccc1`: the growth inhibition in experiment [1] is 25.2%; in experiment [2], -0.5%; in experiment [3], 16.7%; in experiment [4], -20.6%; in experiment [5], 27.7%; in experiment [6], 0.4%.

Consider `CC1(C)CCCc2c(-c3ccccc3)cc3c4[nH]c5ccccc5c4cc[n+]3c21`, for which the growth inhibition in experiment [1] is 23.6%; in experiment [2] it was -5.4%; in experiment [3], 11.1%; in experiment [4], 3.65%; in experiment [5], -2.5%; in experiment [6] it was 7%.

Turning to `Brc1ccc2oc3ccccc3c2c1`, the growth inhibition is 24.4% in experiment [1]; -2.45% in experiment [2]; 18.4% in experiment [3]; -5.5% in experiment [4]; 6.75% in experiment [5]; 24.8% in experiment [6].

For the molecule `CCc1cccc2[nH]c3cc([N+](=O)[O-])ccc3c12`, the growth inhibition was 12% in experiment [1]; -13.8% in experiment [2]; 2.5% in experiment [3]; -22.8% in experiment [4]; -0.4% in experiment [5]; 15.7% in experiment [6].

Regarding `O=S(=O)(Nc1ncccn1)c1ccc(N=NSC2=NC=NC3=NC=NC32)cc1` (stereo not given), the growth inhibition in experiment [1] was 21.3%; in experiment [2] it was 17.4%; in experiment [3], 20.5%; in experiment [4] it was 4%; in experiment [5] it was 0.05%; in experiment [6], 11.8%.

Regarding `NNc1nc(N2CCOCC2)c2[nH]cnc2n1`, the growth inhibition in experiment [1] was -1.3%; in experiment [2], -5.45%; in experiment [3], 14.2%; in experiment [4], 4.5%; in experiment [5], -9.9%; in experiment [6], 4.75%.

On to `O=Cc1ccccc1S(=O)(=O)O`, for which the growth inhibition in experiment [1] was 6.65%; in experiment [2], 7.4%; in experiment [3] it was -6.5%; in experiment [4], -45.4%; in experiment [5] it was 11.2%; in experiment [6], -13.2%.

With `O=[N+]([O-])c1ccc(S(=O)c2ccc([N+](=O)[O-])cc2)cc1`, the growth inhibition in experiment [1] is 24.8%; in experiment [2] it was 11.6%; in experiment [3] it was 5.5%; in experiment [4] it was -11.1%; in experiment [5] it was -1.75%; in experiment [6], -4.75%.

Consider `Cn1c(N)cc(=O)n(C)c1=O`, for which the growth inhibition is 22.6% in experiment [1]; 3.95% in experiment [2]; 18% in experiment [3]; 0.1% in experiment [4]; 17.5% in experiment [5]; 27% in experiment [6].

Consider `c1ccc(-c2nnsc2-c2ccccc2)cc1`, for which the growth inhibition in experiment [1] is 17.5%; in experiment [2] it was -4.35%; in experiment [3], 27.6%; in experiment [4], 10.8%; in experiment [5], -3.9%; in experiment [6], 20.4%.

For `COc1ccc2cc3n(c2c1)CCc1cc(OC)c(OC)cc1-3`, the growth inhibition was 13.6% in experiment [1]; -10.8% in experiment [2]; 5.9% in experiment [3]; 23.9% in experiment [4]; 3% in experiment [5]; 14.2% in experiment [6].

Take `COCOc1c(OC)c(C2(O)C(=O)N(C)c3ccccc32)c(OCOC)c(OC)c1C1(O)C(=O)N(C)c2ccccc21` (stereo not given): the growth inhibition was 0.9% in experiment [1]; 13.8% in experiment [2]; -14.9% in experiment [3]; -3.9% in experiment [4]; 0% in experiment [5]; 15.4% in experiment [6].

For the molecule `O=C1c2ccccc2C(=O)N1CN1CCC(CCCC2CCN(CN3C(=O)c4ccccc4C3=O)CC2)CC1`, the growth inhibition was -58.5% in experiment [1]; -34.2% in experiment [2]; -36.3% in experiment [3]; -11.1% in experiment [4]; -48.1% in experiment [5]; -44.8% in experiment [6].

Regarding `ONC1=Nc2ccccc2C(=S)N2CSCC12` (stereo not given), the growth inhibition was -21% in experiment [1]; -13.4% in experiment [2]; -26.4% in experiment [3]; -19.6% in experiment [4]; -21.6% in experiment [5]; 15.9% in experiment [6].

`C=C[C@@]1(C)CCC2(O)C(CCC3C2(C)CCC[C@@]3(C)COC(=O)CC(=O)OC)C1` (stereo not given in full): the growth inhibition is 82.8% (active) in experiment [1]; 72.1% (active) in experiment [2]; 78% (active) in experiment [3]; 60.5% in experiment [4]; 76.3% (active) in experiment [5]; 79.2% (active) in experiment [6].

In the case of `CC(C)=CC1CCc2ccccc2N1S(=O)(=O)c1ccc(C)cc1` (stereo not given), the growth inhibition is 31.8% in experiment [1]; 0.25% in experiment [2]; -14.9% in experiment [3]; -8.7% in experiment [4]; -31.7% in experiment [5]; -22.6% in experiment [6].

In the case of `C=CCCCCC1CCC2CCC(CCCCC=C)N12` (stereo not given), the growth inhibition was 40.8% in experiment [1]; 28.4% in experiment [2]; 38.6% in experiment [3]; 42.5% in experiment [4]; 49.4% in experiment [5]; 35.9% in experiment [6].

As to `S=c1s/c(=C\c2ccccc2)c2nc3ccccc3n12`, the growth inhibition in experiment [1] was 7.15%; in experiment [2], 9.2%; in experiment [3], -9.4%; in experiment [4] it was -46.7%; in experiment [5] it was 13.9%; in experiment [6], 4.75%.
